{"source": "paper PMC7862700", "about": "“An all-to-all approach to the identification of sequence-specific readers for epigenetic DNA modifications on cytosine”", "test_in_all_cases": "DAPPL (digital affinity profiling via proximity ligation, sequencing); 10 mM Tris-HCl pH 7.5, 50 mM NaCl, 1 mM DTT, 4% glycerol, room temperature, 30 min; GST-TFs on glutathione beads, 16-mer random dsDNA library, 0.1% formaldehyde crosslink after washing; high values mean tight binding", "settings_in_all_cases": "protein: recombinant; tags: N-terminal GST; dsDNA, one strand shown", "key": {"ELK1": {"target": "T1, ELK1 (Homo sapiens, UniProt P19419 1-428)", "T1 sequence": "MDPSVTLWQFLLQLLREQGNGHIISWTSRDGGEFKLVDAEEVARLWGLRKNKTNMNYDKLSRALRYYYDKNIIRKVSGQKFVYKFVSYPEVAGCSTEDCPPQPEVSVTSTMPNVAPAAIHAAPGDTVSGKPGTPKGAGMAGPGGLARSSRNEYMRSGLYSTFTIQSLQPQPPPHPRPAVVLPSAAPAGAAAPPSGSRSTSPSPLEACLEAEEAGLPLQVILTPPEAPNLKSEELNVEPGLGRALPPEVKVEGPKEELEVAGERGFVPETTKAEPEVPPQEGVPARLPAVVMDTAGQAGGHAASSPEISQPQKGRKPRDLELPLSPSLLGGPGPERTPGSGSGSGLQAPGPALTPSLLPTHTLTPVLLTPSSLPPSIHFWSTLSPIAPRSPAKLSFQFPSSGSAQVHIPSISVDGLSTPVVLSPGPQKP", "in_short": "(§1)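 Yeast served to express human transcription factors as GST fusions, which were then captured on glutathione beads and labelled with DNA barcodes. Pooled with a tag-only sample, they were incubated with 200 nmole of a 16-mer random double-stranded DNA library for 30 min at room temperature in Tris/NaCl/DTT/glycerol buffer, washed, crosslinked with 0.1% formaldehyde, ligated by proximity, amplified by PCR and sequenced. Dividing each hexamer's read frequency for a factor by its frequency for the tag-only sample gives the binding signal.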"}, "ERG": {"target": "T2, ERG (Homo sapiens, UniProt P11308 1-479)", "T2 sequence": "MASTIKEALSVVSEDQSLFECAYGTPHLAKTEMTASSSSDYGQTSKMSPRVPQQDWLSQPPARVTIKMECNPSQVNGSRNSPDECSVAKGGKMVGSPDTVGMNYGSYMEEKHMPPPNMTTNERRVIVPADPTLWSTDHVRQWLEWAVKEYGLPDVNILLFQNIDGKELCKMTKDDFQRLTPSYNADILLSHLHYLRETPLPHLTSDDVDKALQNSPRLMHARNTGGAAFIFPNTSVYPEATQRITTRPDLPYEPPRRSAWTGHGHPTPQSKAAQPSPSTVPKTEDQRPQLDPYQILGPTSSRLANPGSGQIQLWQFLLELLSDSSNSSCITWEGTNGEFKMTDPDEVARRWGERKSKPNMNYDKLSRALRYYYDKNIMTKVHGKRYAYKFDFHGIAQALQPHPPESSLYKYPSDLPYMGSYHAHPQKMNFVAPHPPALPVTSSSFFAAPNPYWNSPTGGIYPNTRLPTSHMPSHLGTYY", "in_short": "as §1"}, "ELF1": {"target": "ELF1 (Homo sapiens, UniProt P32519 1-619)", "sequence (P32519 whole entry)": "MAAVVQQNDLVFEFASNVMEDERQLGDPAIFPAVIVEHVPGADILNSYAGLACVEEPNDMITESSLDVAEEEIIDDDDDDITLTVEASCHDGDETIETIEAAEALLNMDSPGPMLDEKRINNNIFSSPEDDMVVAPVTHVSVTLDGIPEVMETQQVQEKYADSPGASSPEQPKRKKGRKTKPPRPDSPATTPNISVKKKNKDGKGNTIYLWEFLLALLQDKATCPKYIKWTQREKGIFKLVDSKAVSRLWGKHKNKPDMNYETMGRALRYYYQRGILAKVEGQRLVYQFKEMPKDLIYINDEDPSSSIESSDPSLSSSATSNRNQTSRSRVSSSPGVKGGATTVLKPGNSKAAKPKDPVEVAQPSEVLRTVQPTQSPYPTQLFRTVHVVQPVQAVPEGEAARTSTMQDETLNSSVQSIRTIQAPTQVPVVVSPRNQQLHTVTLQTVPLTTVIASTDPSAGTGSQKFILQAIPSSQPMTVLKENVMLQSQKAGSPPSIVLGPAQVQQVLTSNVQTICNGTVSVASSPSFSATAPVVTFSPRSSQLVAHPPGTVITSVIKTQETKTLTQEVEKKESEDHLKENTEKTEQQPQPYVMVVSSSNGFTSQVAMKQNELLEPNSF", "in_short": "as §1"}, "EHF": {"target": "T3, EHF (Homo sapiens, UniProt Q9NZC4 1-300)", "T3 sequence": "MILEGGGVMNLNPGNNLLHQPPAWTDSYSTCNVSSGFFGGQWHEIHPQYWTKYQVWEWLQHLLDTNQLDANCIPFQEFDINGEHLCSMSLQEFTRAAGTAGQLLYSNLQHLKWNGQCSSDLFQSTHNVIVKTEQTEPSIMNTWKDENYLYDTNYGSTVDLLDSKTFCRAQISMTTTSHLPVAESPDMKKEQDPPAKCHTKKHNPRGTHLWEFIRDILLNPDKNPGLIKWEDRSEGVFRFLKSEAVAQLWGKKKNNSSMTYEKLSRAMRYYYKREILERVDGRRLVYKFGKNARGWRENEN", "in_short": "as §1"}, "SPI1": {"target": "SPI1 (Homo sapiens, UniProt P17947 1-270)", "in_short": "as §1"}, "SPIB": {"target": "SPIB (Homo sapiens, UniProt Q01892 1-262)", "sequence (Q01892 whole entry)": "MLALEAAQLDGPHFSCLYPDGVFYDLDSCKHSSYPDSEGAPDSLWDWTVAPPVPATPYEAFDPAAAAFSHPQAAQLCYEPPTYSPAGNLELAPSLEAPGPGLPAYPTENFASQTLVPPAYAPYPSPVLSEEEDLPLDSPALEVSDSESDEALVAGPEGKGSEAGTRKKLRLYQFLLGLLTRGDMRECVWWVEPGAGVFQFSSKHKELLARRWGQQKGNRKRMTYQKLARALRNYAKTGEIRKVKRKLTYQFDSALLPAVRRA", "in_short": "as §1"}, "ELK3": {"target": "T4, ELK3 (Homo sapiens, UniProt P41970 1-407)", "T4 sequence": "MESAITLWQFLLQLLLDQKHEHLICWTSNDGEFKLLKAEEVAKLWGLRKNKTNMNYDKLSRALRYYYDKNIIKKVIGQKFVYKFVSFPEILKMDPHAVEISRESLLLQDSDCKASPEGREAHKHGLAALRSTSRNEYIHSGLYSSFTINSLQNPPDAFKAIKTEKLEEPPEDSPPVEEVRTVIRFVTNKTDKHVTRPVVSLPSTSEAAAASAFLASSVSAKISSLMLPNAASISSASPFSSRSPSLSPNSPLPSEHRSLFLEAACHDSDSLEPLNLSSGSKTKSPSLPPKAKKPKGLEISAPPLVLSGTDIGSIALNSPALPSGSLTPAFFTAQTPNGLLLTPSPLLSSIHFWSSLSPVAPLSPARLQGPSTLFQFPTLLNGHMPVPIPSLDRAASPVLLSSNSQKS", "in_short": "as §1"}, "SPIC": {"target": "T5, SPIC (Homo sapiens, UniProt Q8N5J4 1-248)", "T5 sequence": "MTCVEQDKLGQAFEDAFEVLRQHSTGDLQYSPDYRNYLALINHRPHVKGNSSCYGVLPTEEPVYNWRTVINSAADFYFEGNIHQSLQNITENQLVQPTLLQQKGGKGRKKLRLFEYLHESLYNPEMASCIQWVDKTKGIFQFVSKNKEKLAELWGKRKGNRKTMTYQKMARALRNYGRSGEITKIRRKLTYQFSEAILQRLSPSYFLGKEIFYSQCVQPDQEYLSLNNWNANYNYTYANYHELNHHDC", "in_short": "as §1"}, "ELF4": {"target": "ELF4 (Homo sapiens, UniProt Q99607 1-663)", "sequence (Q99607 whole entry)": "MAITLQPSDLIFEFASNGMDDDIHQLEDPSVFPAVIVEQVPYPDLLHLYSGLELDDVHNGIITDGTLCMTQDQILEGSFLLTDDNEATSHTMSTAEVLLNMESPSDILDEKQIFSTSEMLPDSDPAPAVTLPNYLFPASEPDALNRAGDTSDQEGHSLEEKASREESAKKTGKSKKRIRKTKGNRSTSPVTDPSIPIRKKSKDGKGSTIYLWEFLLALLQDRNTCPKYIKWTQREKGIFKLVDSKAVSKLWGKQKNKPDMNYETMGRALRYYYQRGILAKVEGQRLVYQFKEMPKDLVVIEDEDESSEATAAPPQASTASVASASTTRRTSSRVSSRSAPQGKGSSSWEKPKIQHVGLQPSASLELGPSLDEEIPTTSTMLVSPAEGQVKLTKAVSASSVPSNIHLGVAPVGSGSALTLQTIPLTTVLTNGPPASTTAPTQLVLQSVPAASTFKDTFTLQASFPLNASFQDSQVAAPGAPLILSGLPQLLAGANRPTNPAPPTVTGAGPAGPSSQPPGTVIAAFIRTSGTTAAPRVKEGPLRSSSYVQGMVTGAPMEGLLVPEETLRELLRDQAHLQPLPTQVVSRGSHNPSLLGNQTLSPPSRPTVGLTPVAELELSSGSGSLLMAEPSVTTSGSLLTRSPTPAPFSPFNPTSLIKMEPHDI", "in_short": "as §1"}, "ELK4": {"target": "T6, ELK4 (Homo sapiens, UniProt P28324-2 1-405)", "T6 sequence": "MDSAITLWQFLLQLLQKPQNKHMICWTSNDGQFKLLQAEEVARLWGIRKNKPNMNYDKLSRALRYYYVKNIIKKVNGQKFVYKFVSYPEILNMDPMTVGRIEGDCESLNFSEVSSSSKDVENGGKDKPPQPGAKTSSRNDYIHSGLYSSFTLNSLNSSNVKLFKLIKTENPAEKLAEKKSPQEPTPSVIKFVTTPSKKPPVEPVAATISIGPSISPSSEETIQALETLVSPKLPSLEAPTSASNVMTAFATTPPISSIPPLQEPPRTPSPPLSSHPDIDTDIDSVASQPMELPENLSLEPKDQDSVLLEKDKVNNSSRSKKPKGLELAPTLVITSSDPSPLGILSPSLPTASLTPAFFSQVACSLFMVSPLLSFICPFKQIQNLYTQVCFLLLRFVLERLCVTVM", "in_short": "as §1"}, "ETV1": {"target": "ETV1 (Homo sapiens, UniProt P50549 1-477)", "sequence (P50549 whole entry)": "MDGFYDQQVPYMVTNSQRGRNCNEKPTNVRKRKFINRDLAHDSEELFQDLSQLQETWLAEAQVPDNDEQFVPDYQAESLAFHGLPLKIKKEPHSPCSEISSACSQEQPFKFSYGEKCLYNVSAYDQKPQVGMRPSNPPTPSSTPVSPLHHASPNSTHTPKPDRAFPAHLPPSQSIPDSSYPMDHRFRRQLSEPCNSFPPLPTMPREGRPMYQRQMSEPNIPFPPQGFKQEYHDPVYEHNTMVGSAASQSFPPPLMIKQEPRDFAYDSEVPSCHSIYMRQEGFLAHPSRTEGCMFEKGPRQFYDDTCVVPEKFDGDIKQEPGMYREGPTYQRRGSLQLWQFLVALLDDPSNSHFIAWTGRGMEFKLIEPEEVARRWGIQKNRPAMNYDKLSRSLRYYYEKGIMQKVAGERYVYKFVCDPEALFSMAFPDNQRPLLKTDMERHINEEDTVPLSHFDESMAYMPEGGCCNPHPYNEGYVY", "in_short": "as §1"}, "ERF": {"target": "T7, ERF (Homo sapiens, UniProt P50548 1-548)", "T7 sequence": "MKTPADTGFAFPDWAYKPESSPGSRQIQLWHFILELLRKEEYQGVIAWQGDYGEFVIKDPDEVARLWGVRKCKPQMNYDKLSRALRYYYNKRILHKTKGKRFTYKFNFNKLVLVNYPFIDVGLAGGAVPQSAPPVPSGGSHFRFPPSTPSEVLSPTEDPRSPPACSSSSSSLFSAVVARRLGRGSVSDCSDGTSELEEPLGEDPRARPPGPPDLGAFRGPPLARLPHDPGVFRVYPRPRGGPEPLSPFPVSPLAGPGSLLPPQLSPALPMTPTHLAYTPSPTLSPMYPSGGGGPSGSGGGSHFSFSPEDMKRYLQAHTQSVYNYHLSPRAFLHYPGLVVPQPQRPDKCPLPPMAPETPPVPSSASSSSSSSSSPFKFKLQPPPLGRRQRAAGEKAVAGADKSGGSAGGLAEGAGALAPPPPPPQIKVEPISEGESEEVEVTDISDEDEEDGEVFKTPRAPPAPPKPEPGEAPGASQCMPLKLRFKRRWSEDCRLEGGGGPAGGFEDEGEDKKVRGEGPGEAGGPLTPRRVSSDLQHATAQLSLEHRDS", "in_short": "as §1"}, "ETV3L": {"target": "T8, ETV3L (Homo sapiens, UniProt Q6ZN32 1-361)", "T8 sequence": "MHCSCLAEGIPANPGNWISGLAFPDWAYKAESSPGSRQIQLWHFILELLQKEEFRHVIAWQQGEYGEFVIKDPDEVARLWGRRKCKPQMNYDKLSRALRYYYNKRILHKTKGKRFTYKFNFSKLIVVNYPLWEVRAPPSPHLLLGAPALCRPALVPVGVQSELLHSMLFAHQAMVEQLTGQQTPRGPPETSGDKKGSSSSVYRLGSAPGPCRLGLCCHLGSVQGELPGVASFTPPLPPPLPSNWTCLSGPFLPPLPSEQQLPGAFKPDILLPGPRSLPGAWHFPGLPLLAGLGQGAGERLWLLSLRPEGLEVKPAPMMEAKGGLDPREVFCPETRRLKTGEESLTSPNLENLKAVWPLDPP", "in_short": "as §1"}, "ETV7": {"target": "T9, ETV7 (Homo sapiens, UniProt Q9Y603 1-341)", "T9 sequence": "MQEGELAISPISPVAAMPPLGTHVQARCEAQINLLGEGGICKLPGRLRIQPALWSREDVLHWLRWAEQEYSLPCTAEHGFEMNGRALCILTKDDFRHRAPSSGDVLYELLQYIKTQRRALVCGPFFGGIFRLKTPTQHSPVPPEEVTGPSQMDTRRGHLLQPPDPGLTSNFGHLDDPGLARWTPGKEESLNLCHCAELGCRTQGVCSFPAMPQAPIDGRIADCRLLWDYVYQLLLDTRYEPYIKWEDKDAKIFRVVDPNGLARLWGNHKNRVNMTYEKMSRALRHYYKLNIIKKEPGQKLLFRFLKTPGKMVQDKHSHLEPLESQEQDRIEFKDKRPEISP", "in_short": "as §1"}, "ETV3": {"target": "T10, ETV3 (Homo sapiens, UniProt P41162-2 1-143)", "T10 sequence": "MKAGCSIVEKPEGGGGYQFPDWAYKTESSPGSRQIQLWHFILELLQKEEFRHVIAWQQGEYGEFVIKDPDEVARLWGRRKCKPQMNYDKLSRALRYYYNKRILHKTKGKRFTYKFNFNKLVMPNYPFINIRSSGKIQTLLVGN", "in_short": "as §1"}, "ETV6": {"target": "ETV6 (Homo sapiens, UniProt P41212 1-452)", "sequence (P41212 whole entry)": "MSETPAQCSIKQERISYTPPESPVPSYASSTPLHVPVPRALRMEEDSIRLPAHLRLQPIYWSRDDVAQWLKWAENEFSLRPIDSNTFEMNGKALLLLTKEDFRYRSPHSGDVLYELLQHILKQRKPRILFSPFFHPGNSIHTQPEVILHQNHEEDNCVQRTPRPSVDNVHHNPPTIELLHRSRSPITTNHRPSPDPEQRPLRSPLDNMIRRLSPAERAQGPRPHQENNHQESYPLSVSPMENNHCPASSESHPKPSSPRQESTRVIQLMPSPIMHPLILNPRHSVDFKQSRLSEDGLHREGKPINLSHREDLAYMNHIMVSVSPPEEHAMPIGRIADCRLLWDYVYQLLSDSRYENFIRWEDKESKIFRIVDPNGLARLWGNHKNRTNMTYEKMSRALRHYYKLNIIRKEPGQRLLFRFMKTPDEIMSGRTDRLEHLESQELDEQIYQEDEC", "in_short": "as §1"}}}
{"sequence": "TGTTGT", "values": [{"measurement": "binding signal", "setting": "ELK1", "value": "1.15 fold enrichment (6-mer frequency, TF over GST control)"}, {"measurement": "binding signal", "setting": "ERG", "value": "1.08 fold enrichment (6-mer frequency, TF over GST control)"}, {"measurement": "binding signal", "setting": "ELF1", "value": "1.13 fold enrichment (6-mer frequency, TF over GST control)"}, {"measurement": "binding signal", "setting": "EHF", "value": "1.09 fold enrichment (6-mer frequency, TF over GST control)"}, {"measurement": "binding signal", "setting": "SPI1", "value": "1.1 fold enrichment (6-mer frequency, TF over GST control)"}, {"measurement": "binding signal", "setting": "SPIB", "value": "1.12 fold enrichment (6-mer frequency, TF over GST control)"}, {"measurement": "binding signal", "setting": "ELK3", "value": "1.05 fold enrichment (6-mer frequency, TF over GST control)"}, {"measurement": "binding signal", "setting": "SPIC", "value": "1.23 fold enrichment (6-mer frequency, TF over GST control)"}, {"measurement": "binding signal", "setting": "ELF4", "value": "1.11 fold enrichment (6-mer frequency, TF over GST control)"}, {"measurement": "binding signal", "setting": "ELK4", "value": "1.24 fold enrichment (6-mer frequency, TF over GST control)"}, {"measurement": "binding signal", "setting": "ETV1", "value": "1.2 fold enrichment (6-mer frequency, TF over GST control)"}, {"measurement": "binding signal", "setting": "ERF", "value": "1.02 fold enrichment (6-mer frequency, TF over GST control)"}, {"measurement": "binding signal", "setting": "ETV3L", "value": "1.15 fold enrichment (6-mer frequency, TF over GST control)"}, {"measurement": "binding signal", "setting": "ETV7", "value": "1.14 fold enrichment (6-mer frequency, TF over GST control)"}, {"measurement": "binding signal", "setting": "ETV3", "value": "1.14 fold enrichment (6-mer frequency, TF over GST control)"}, {"measurement": "binding signal", "setting": "ETV6", "value": "1.11 fold enrichment (6-mer frequency, TF over GST control)"}]}
